# Numbering of substitutions follows the chain as printed.
# Columns and labels:
# Assay in all cases: PBM; 200 nM protein, PBS
# Settings in all cases: dsDNA, one strand shown
# [1] = target: HESX1 (Homo sapiens, UniProt Q9UBX0 95-180, R165K)
# [2] = target: HESX1 (Homo sapiens, UniProt Q9UBX0 95-180)
# [3] = target: HESX1 (Homo sapiens, UniProt Q9UBX0 95-180, R109Q)
# [4] = target: HESX1 (Homo sapiens, UniProt Q9UBX0 95-180, P111T)
# [5] = target: HESX1 (Homo sapiens, UniProt Q9UBX0 95-180, F115L)
# [6] = target: VAX1 (Homo sapiens, UniProt Q5SQQ9 86-172)
# [7] = target: VAX1 (Homo sapiens, UniProt Q5SQQ9 86-172, T142I)
# [8] = target: VAX1 (Homo sapiens, UniProt Q5SQQ9 86-172, K157R)
# [9] = target: PROP1 (Homo sapiens, UniProt O75360 56-141)
# [10] = target: PROP1 (Homo sapiens, UniProt O75360 56-141, R99H)
# [11] = target: PROP1 (Homo sapiens, UniProt O75360 56-141, F88S)
# [12] = target: ALX3 (Homo sapiens, UniProt O95076 139-225, N203Q)
# [13] = target: ALX3 (Homo sapiens, UniProt O95076 139-225)
# [14] = target: ALX3 (Homo sapiens, UniProt O95076 139-225, L168Q)
# [15] = target: ALX3 (Homo sapiens, UniProt O95076 139-225, L168V)
# [16] = target: ALX3 (Homo sapiens, UniProt O95076 139-225, N203S)
# [17] = target: T1, NKX2-6 (Homo sapiens, UniProt A6NCS4 118-204)
# T1 sequence: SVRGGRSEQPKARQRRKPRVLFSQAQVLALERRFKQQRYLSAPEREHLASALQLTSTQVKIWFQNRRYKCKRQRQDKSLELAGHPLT
# [18] = target: T2, NKX2-6 (Homo sapiens, UniProt A6NCS4 118-204, F151L)
# T2 sequence: T1 sequence with F34L
# [19] = target: T3, NKX2-6 (Homo sapiens, UniProt A6NCS4 118-204, R150C)
# T3 sequence: T1 sequence with R33C
# Chain of HESX1 (Homo sapiens, UniProt Q9UBX0 95-180, P111T) (Q9UBX0 95-180 P111T): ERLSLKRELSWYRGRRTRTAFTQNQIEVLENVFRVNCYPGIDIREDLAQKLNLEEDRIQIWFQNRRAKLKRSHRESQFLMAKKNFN
# Chain of PROP1 (Homo sapiens, UniProt O75360 56-141, F88S) (O75360 56-141 F88S): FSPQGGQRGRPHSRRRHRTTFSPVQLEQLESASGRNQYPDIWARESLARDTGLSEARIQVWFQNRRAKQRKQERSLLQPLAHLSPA
# Chain of PROP1 (Homo sapiens, UniProt O75360 56-141) (O75360 56-141): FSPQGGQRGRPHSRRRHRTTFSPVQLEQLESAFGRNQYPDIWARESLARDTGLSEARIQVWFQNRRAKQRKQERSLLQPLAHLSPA
# Chain of HESX1 (Homo sapiens, UniProt Q9UBX0 95-180, R165K) (Q9UBX0 95-180 R165K): as the sequence (Q9UBX0 95-180 P111T) above, with T17P, R71K counted along it
# Chain of HESX1 (Homo sapiens, UniProt Q9UBX0 95-180, R109Q) (Q9UBX0 95-180 R109Q): as the sequence (Q9UBX0 95-180 P111T) above, with R15Q, T17P counted along it
# Chain of PROP1 (Homo sapiens, UniProt O75360 56-141, R99H) (O75360 56-141 R99H): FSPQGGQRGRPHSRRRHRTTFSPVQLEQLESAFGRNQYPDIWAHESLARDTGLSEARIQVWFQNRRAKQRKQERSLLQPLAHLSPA
# Chain of HESX1 (Homo sapiens, UniProt Q9UBX0 95-180, F115L) (Q9UBX0 95-180 F115L): as the sequence (Q9UBX0 95-180 P111T) above, with T17P, F21L counted along it
# Chain of HESX1 (Homo sapiens, UniProt Q9UBX0 95-180) (Q9UBX0 95-180): as the sequence (Q9UBX0 95-180 P111T) above, with T17P counted along it
# Chain of ALX3 (Homo sapiens, UniProt O95076 139-225, L168Q) (O95076 139-225 L168Q): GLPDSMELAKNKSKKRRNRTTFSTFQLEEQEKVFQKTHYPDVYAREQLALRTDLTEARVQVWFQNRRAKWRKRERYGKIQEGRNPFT
# Chain of ALX3 (Homo sapiens, UniProt O95076 139-225, N203S) (O95076 139-225 N203S): as the sequence (O95076 139-225 L168Q) above, with Q30L, N65S counted along it
# Chain of ALX3 (Homo sapiens, UniProt O95076 139-225, L168V) (O95076 139-225 L168V): as the sequence (O95076 139-225 L168Q) above, with Q30V counted along it
# Chain of ALX3 (Homo sapiens, UniProt O95076 139-225, N203Q) (O95076 139-225 N203Q): as the sequence (O95076 139-225 L168Q) above, with Q30L, N65Q counted along it
# Chain of ALX3 (Homo sapiens, UniProt O95076 139-225) (O95076 139-225): as the sequence (O95076 139-225 L168Q) above, with Q30L counted along it
# Chain of VAX1 (Homo sapiens, UniProt Q5SQQ9 86-172, K157R) (Q5SQQ9 86-172 K157R): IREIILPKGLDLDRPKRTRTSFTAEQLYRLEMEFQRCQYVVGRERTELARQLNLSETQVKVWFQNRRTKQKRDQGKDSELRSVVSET
# Chain of VAX1 (Homo sapiens, UniProt Q5SQQ9 86-172, T142I) (Q5SQQ9 86-172 T142I): as the sequence (Q5SQQ9 86-172 K157R) above, with T57I, R72K counted along it
# Chain of VAX1 (Homo sapiens, UniProt Q5SQQ9 86-172) (Q5SQQ9 86-172): as the sequence (Q5SQQ9 86-172 K157R) above, with R72K counted along it
sequence,measurement,setting,value
CGACGTTC,binding signal,[1],"6.45 upbm affinity estimate (log intensity, higher = more binding, comparable within an allelic series)"
same,binding signal,[2],"6.3 upbm affinity estimate (log intensity, higher = more binding, comparable within an allelic series)"
same,binding signal,[3],"6.42 upbm affinity estimate (log intensity, higher = more binding, comparable within an allelic series)"
same,binding signal,[4],"6.41 upbm affinity estimate (log intensity, higher = more binding, comparable within an allelic series)"
same,binding signal,[5],"6.52 upbm affinity estimate (log intensity, higher = more binding, comparable within an allelic series)"
CACGGCGC,binding signal,[1],"6.6 upbm affinity estimate (log intensity, higher = more binding, comparable within an allelic series)"
same,binding signal,[2],"6.29 upbm affinity estimate (log intensity, higher = more binding, comparable within an allelic series)"
same,binding signal,[3],"6.5 upbm affinity estimate (log intensity, higher = more binding, comparable within an allelic series)"
same,binding signal,[6],"7.16 upbm affinity estimate (log intensity, higher = more binding, comparable within an allelic series)"
same,binding signal,[4],"6.54 upbm affinity estimate (log intensity, higher = more binding, comparable within an allelic series)"
same,binding signal,[5],"6.57 upbm affinity estimate (log intensity, higher = more binding, comparable within an allelic series)"
same,binding signal,[7],"7.21 upbm affinity estimate (log intensity, higher = more binding, comparable within an allelic series)"
same,binding signal,[8],"7.23 upbm affinity estimate (log intensity, higher = more binding, comparable within an allelic series)"
GCAGCGCA,binding signal,[1],"6.45 upbm affinity estimate (log intensity, higher = more binding, comparable within an allelic series)"
same,binding signal,[2],"6.27 upbm affinity estimate (log intensity, higher = more binding, comparable within an allelic series)"
same,binding signal,[9],"6.75 upbm affinity estimate (log intensity, higher = more binding, comparable within an allelic series)"
same,binding signal,[3],"6.54 upbm affinity estimate (log intensity, higher = more binding, comparable within an allelic series)"
same,binding signal,[10],"6.76 upbm affinity estimate (log intensity, higher = more binding, comparable within an allelic series)"
same,binding signal,[4],"6.47 upbm affinity estimate (log intensity, higher = more binding, comparable within an allelic series)"
same,binding signal,[11],"6.81 upbm affinity estimate (log intensity, higher = more binding, comparable within an allelic series)"
same,binding signal,[5],"6.53 upbm affinity estimate (log intensity, higher = more binding, comparable within an allelic series)"
CGCCCAAG,binding signal,[1],"6.57 upbm affinity estimate (log intensity, higher = more binding, comparable within an allelic series)"
same,binding signal,[2],"6.59 upbm affinity estimate (log intensity, higher = more binding, comparable within an allelic series)"
same,binding signal,[12],"7.75 upbm affinity estimate (log intensity, higher = more binding, comparable within an allelic series)"
same,binding signal,[13],"7.67 upbm affinity estimate (log intensity, higher = more binding, comparable within an allelic series)"
same,binding signal,[3],"6.54 upbm affinity estimate (log intensity, higher = more binding, comparable within an allelic series)"
same,binding signal,[14],"7.8 upbm affinity estimate (log intensity, higher = more binding, comparable within an allelic series)"
same,binding signal,[4],"6.5 upbm affinity estimate (log intensity, higher = more binding, comparable within an allelic series)"
same,binding signal,[15],"7.74 upbm affinity estimate (log intensity, higher = more binding, comparable within an allelic series)"
same,binding signal,[5],"6.55 upbm affinity estimate (log intensity, higher = more binding, comparable within an allelic series)"
same,binding signal,[16],"7.78 upbm affinity estimate (log intensity, higher = more binding, comparable within an allelic series)"
CTTGGCGA,binding signal,[1],"6.46 upbm affinity estimate (log intensity, higher = more binding, comparable within an allelic series)"
same,binding signal,[2],"6.46 upbm affinity estimate (log intensity, higher = more binding, comparable within an allelic series)"
same,binding signal,[9],"6.63 upbm affinity estimate (log intensity, higher = more binding, comparable within an allelic series)"
same,binding signal,[3],"6.48 upbm affinity estimate (log intensity, higher = more binding, comparable within an allelic series)"
same,binding signal,[10],"6.61 upbm affinity estimate (log intensity, higher = more binding, comparable within an allelic series)"
same,binding signal,[4],"6.51 upbm affinity estimate (log intensity, higher = more binding, comparable within an allelic series)"
same,binding signal,[11],"6.64 upbm affinity estimate (log intensity, higher = more binding, comparable within an allelic series)"
same,binding signal,[5],"6.53 upbm affinity estimate (log intensity, higher = more binding, comparable within an allelic series)"
AACTCATA,binding signal,[1],"7.51 upbm affinity estimate (log intensity, higher = more binding, comparable within an allelic series)"
same,binding signal,[2],"7.49 upbm affinity estimate (log intensity, higher = more binding, comparable within an allelic series)"
same,binding signal,[3],"7.12 upbm affinity estimate (log intensity, higher = more binding, comparable within an allelic series)"
same,binding signal,[4],"7.23 upbm affinity estimate (log intensity, higher = more binding, comparable within an allelic series)"
CACCCGGC,binding signal,[1],"6.47 upbm affinity estimate (log intensity, higher = more binding, comparable within an allelic series)"
same,binding signal,[2],"6.48 upbm affinity estimate (log intensity, higher = more binding, comparable within an allelic series)"
same,binding signal,[17],"9.18 upbm affinity estimate (log intensity, higher = more binding, comparable within an allelic series)"
same,binding signal,[3],"6.53 upbm affinity estimate (log intensity, higher = more binding, comparable within an allelic series)"
same,binding signal,[4],"6.47 upbm affinity estimate (log intensity, higher = more binding, comparable within an allelic series)"
same,binding signal,[18],"9.14 upbm affinity estimate (log intensity, higher = more binding, comparable within an allelic series)"
same,binding signal,[5],"6.3 upbm affinity estimate (log intensity, higher = more binding, comparable within an allelic series)"
CCGGTCAG,binding signal,[1],"6.41 upbm affinity estimate (log intensity, higher = more binding, comparable within an allelic series)"
same,binding signal,[2],"6.5 upbm affinity estimate (log intensity, higher = more binding, comparable within an allelic series)"
same,binding signal,[3],"6.57 upbm affinity estimate (log intensity, higher = more binding, comparable within an allelic series)"
same,binding signal,[4],"6.6 upbm affinity estimate (log intensity, higher = more binding, comparable within an allelic series)"
same,binding signal,[5],"6.53 upbm affinity estimate (log intensity, higher = more binding, comparable within an allelic series)"
CTAGGGCC,binding signal,[1],"6.49 upbm affinity estimate (log intensity, higher = more binding, comparable within an allelic series)"
same,binding signal,[2],"6.45 upbm affinity estimate (log intensity, higher = more binding, comparable within an allelic series)"
same,binding signal,[12],"7.79 upbm affinity estimate (log intensity, higher = more binding, comparable within an allelic series)"
same,binding signal,[13],"7.79 upbm affinity estimate (log intensity, higher = more binding, comparable within an allelic series)"
same,binding signal,[3],"6.47 upbm affinity estimate (log intensity, higher = more binding, comparable within an allelic series)"
same,binding signal,[14],"7.79 upbm affinity estimate (log intensity, higher = more binding, comparable within an allelic series)"
same,binding signal,[4],"6.36 upbm affinity estimate (log intensity, higher = more binding, comparable within an allelic series)"
same,binding signal,[15],"7.77 upbm affinity estimate (log intensity, higher = more binding, comparable within an allelic series)"
same,binding signal,[5],"6.42 upbm affinity estimate (log intensity, higher = more binding, comparable within an allelic series)"
same,binding signal,[16],"7.79 upbm affinity estimate (log intensity, higher = more binding, comparable within an allelic series)"
AAGGAGGC,binding signal,[1],"6.49 upbm affinity estimate (log intensity, higher = more binding, comparable within an allelic series)"
same,binding signal,[2],"6.42 upbm affinity estimate (log intensity, higher = more binding, comparable within an allelic series)"
same,binding signal,[3],"6.53 upbm affinity estimate (log intensity, higher = more binding, comparable within an allelic series)"
same,binding signal,[4],"6.52 upbm affinity estimate (log intensity, higher = more binding, comparable within an allelic series)"
same,binding signal,[5],"6.51 upbm affinity estimate (log intensity, higher = more binding, comparable within an allelic series)"
CGCTCCTC,binding signal,[1],"6.29 upbm affinity estimate (log intensity, higher = more binding, comparable within an allelic series)"
same,binding signal,[2],"6.25 upbm affinity estimate (log intensity, higher = more binding, comparable within an allelic series)"
same,binding signal,[3],"6.53 upbm affinity estimate (log intensity, higher = more binding, comparable within an allelic series)"
same,binding signal,[4],"6.33 upbm affinity estimate (log intensity, higher = more binding, comparable within an allelic series)"
same,binding signal,[5],"6.5 upbm affinity estimate (log intensity, higher = more binding, comparable within an allelic series)"
AAGTTCCC,binding signal,[1],"6.43 upbm affinity estimate (log intensity, higher = more binding, comparable within an allelic series)"
same,binding signal,[2],"6.39 upbm affinity estimate (log intensity, higher = more binding, comparable within an allelic series)"
same,binding signal,[3],"6.56 upbm affinity estimate (log intensity, higher = more binding, comparable within an allelic series)"
same,binding signal,[4],"6.49 upbm affinity estimate (log intensity, higher = more binding, comparable within an allelic series)"
same,binding signal,[5],"6.65 upbm affinity estimate (log intensity, higher = more binding, comparable within an allelic series)"
CAAGCCGC,binding signal,[1],"6.58 upbm affinity estimate (log intensity, higher = more binding, comparable within an allelic series)"
same,binding signal,[2],"6.44 upbm affinity estimate (log intensity, higher = more binding, comparable within an allelic series)"
same,binding signal,[9],"6.56 upbm affinity estimate (log intensity, higher = more binding, comparable within an allelic series)"
same,binding signal,[3],"6.54 upbm affinity estimate (log intensity, higher = more binding, comparable within an allelic series)"
same,binding signal,[10],"6.8 upbm affinity estimate (log intensity, higher = more binding, comparable within an allelic series)"
same,binding signal,[4],"6.58 upbm affinity estimate (log intensity, higher = more binding, comparable within an allelic series)"
same,binding signal,[11],"6.57 upbm affinity estimate (log intensity, higher = more binding, comparable within an allelic series)"
same,binding signal,[5],"6.56 upbm affinity estimate (log intensity, higher = more binding, comparable within an allelic series)"
CTCAATAC,binding signal,[1],"7.27 upbm affinity estimate (log intensity, higher = more binding, comparable within an allelic series)"
same,binding signal,[2],"7.48 upbm affinity estimate (log intensity, higher = more binding, comparable within an allelic series)"
same,binding signal,[3],"7.22 upbm affinity estimate (log intensity, higher = more binding, comparable within an allelic series)"
same,binding signal,[4],"7.29 upbm affinity estimate (log intensity, higher = more binding, comparable within an allelic series)"
AATACATA,binding signal,[1],"7.62 upbm affinity estimate (log intensity, higher = more binding, comparable within an allelic series)"
same,binding signal,[2],"7.7 upbm affinity estimate (log intensity, higher = more binding, comparable within an allelic series)"
same,binding signal,[3],"7.3 upbm affinity estimate (log intensity, higher = more binding, comparable within an allelic series)"
same,binding signal,[4],"7.6 upbm affinity estimate (log intensity, higher = more binding, comparable within an allelic series)"
same,binding signal,[5],"7.4 upbm affinity estimate (log intensity, higher = more binding, comparable within an allelic series)"
AGCCGGTC,binding signal,[1],"6.51 upbm affinity estimate (log intensity, higher = more binding, comparable within an allelic series)"
same,binding signal,[2],"6.44 upbm affinity estimate (log intensity, higher = more binding, comparable within an allelic series)"
same,binding signal,[19],"9.54 upbm affinity estimate (log intensity, higher = more binding, comparable within an allelic series)"
same,binding signal,[3],"6.51 upbm affinity estimate (log intensity, higher = more binding, comparable within an allelic series)"
same,binding signal,[4],"6.57 upbm affinity estimate (log intensity, higher = more binding, comparable within an allelic series)"
same,binding signal,[5],"6.52 upbm affinity estimate (log intensity, higher = more binding, comparable within an allelic series)"
CCACTGCG,binding signal,[1],"6.48 upbm affinity estimate (log intensity, higher = more binding, comparable within an allelic series)"
same,binding signal,[2],"6.49 upbm affinity estimate (log intensity, higher = more binding, comparable within an allelic series)"
same,binding signal,[3],"6.5 upbm affinity estimate (log intensity, higher = more binding, comparable within an allelic series)"
same,binding signal,[4],"6.5 upbm affinity estimate (log intensity, higher = more binding, comparable within an allelic series)"
same,binding signal,[5],"6.42 upbm affinity estimate (log intensity, higher = more binding, comparable within an allelic series)"

# Source: article PMC11006913
